Assay results from PubChem BioAssay AID1347426 (Functional Genomics Laboratory (NCATS/FGL), 2020).
Out of some 31,000 sequences screened, about 1,400 (4.5%) were called active. Many of the other results were omitted from the sample, so actives are more common in it than they were. Values without a mark were called inactive.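 The calls were made as follows: active = median seed-adjusted z-score above 1 or below -1; inactive = the rest.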

Experiment: Novel Modifiers of Survival Motor Neuron (SMN) Protein: Gene Identification via Genome-wide siRNA Screen;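 also: luminescence tracks full-length SMN protein made from the SMN2 reporter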
Conditions: HEK293T SMN2-luciferase reporter, siRNA knockdown, 72 h; actives lie on both sides
In short: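 siRNA screen, 10418 genes ×3 siRNAs; 1 pmol/well, lipid reverse transfection into HEK293T SMN2-luc reporter line. 72 h, 37 °C, 5% CO2; ONE-Glo readout. Data: neg-ctrl normalized, log10, MAD; hit = MAD >1.0 or < -1.0.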

Compared with CACUCGAAGCAGUUUGGAATT against SMS, CAGUGAAACUGCACCUCUATT against TGM1 is lower in median seed-adjusted z-score: 0.186 for the first, -0.286 for the second.

First: ACGGCAAGGUGUUCGAUGUTT against PGRMC1
Second: CGUUCGACCUGAUCGCAAATT against ODZ2
The median seed-adjusted z-score of the first is higher: 0.124 for the first, -0.0233 for the second.

Compared with GGGUCACACUAUUUCGUGUTT against ARIH1, GAUGAGUGCUGCUUCCGGATT against IGF1 is higher in median seed-adjusted z-score: -0.443 for the first, 0.559 for the second.

Compared with CCAGCUCCACGAAAAAGAATT against ZNF395, GAUACAGUCUACGCAGUUATT against ATPAF1 is higher in median seed-adjusted z-score: -0.0986 for the first, 0.393 for the second.

First: CAGCGUGCAUUUUCACUAATT against AKAP11
Second: GGCUACAAUUUAAGACGAUTT against TNR
The median seed-adjusted z-score of the first is lower: -0.0405 for the first, 0.498 for the second.

Compared with GGUUAUGUAGUAACGAGUUTT against ALS2, GGAAUAUAAUAAGCGAAGATT against TAOK1 is lower in median seed-adjusted z-score: 0 for the first, -0.0533 for the second.

Going from CGAGACUACUAAAGAAACATT against DDX18 to CCAUCUCCCUUGUGCUGCATT against NINJ1, the median seed-adjusted z-score falls from 0.241 to -0.061.

First: GAGAGACCCUCGUCCUUUATT against CYP20A1
Second: GAAAGGCUUUGACCAAUCUTT against ZNF319
The median seed-adjusted z-score of the first is lower: -0.796 for the first, 0.256 for the second.

Going from GUCACUAGCUUAUCUUGAATT against VEGFA to GAAAAUCGAAAGACUAAAATT against UTP11L, the median seed-adjusted z-score falls from 0.495 to -0.755.

Compared with CUAAUGAGUUUGUCUAAUATT against PKDREJ, AGUGGAUUGUAGACAUGGATT against UBE2W is lower in median seed-adjusted z-score: 0.376 for the first, -0.655 for the second.

Going from GCAUCUACCGGAUCCUGAUTT against DDX49 to GCAGGCUAAUCGCAAUGAATT against ANXA13, the median seed-adjusted z-score falls from 0.0816 to -0.467.

First: GCCAGAGUCCUGAUGCACATT against GPR31
Second: GGACAAAGCAUUGACAAUUTT against KCNJ13
The median seed-adjusted z-score of the first is lower: -0.0381 for the first, 0.327 for the second.

First: CAUCGGCUAUGACAACAUUTT against PSTPIP2
Second: GAGUUAGGGAAAAAGCGUATT against ANK3
The median seed-adjusted z-score of the first is lower: 0.0136 for the first, 0.0252 for the second.

Going from CGUUGUUUUUGAGCACGUUTT against LMBR1 to GGGAGAUCCUAGAACAAGATT against TAOK1, the median seed-adjusted z-score falls from 0.236 to -0.0533.

Going from GUUUUGACCCUAUAGUUUATT against P2RY5 to GCAUUUGUUUGGGUUGCGATT against MTF2, the median seed-adjusted z-score falls from 0.0278 to 0.

Compared with GCAUUGUGAUCGAGGACAATT against HCN2, ACAUCGAGUCAGAUCUUCATT against SLC11A1 is lower in median seed-adjusted z-score: 0 for the first, -0.516 for the second.

Compared with GGAGGUAUCUAACAAGAUUTT against LPO, UGCACGAUCUUCUACCCAATT against TKTL1 is lower in median seed-adjusted z-score: 0.201 for the first, -0.495 for the second.

Compared with AGCUUUCUUGAGCACCUGATT against LRRC32, GAUGGACAUUGAUAGCGAUTT against DTX3L is higher in median seed-adjusted z-score: 0.0464 for the first, 0.0785 for the second.

Compared with GAACGGCUCUUAAGAUCAATT against CACNA1D, GGAAAUCUGUCACAUCGUATT against NR1I3 is higher in median seed-adjusted z-score: -0.0856 for the first, 0.000933 for the second.

Going from CGGGUUUCAUCAAAGUGCATT against RASSF5 to GCAACUUCCUAGAACUGUUTT against PCYT1B, the median seed-adjusted z-score rises from 0.11 to 0.177.

Compared with GGAGGACGGCUUCUACGAATT against KCNJ9, CGUACAUCCAGUGACCCUATT against MTMR4 is lower in median seed-adjusted z-score: -0.0832 for the first, -0.735 for the second.

First: GAAACCAUCGGGAAGAUUUTT against VWA2
Second: GAAAUGUGGUACUAAAGCATT against RALBP1
The median seed-adjusted z-score of the first is higher: 0.584 for the first, -0.0514 for the second.

Going from CAAUGAUCAUGGACCGUUUTT against CPEB3 to CAAGUGCGAUAUCACCUUATT against IL4, the median seed-adjusted z-score falls from 0.086 to -0.192.

Compared with GUAUCUAACUUAUCUACUATT against HTR5A, GGUUUCAACUGGACUUCUATT against MFSD5 is higher in median seed-adjusted z-score: -0.0687 for the first, 0.205 for the second.

Going from ACAGUCUUGUGAUCAGAAATT against UHRF1 to GACGUAACAUCAACAGAUATT against SV2B, the median seed-adjusted z-score falls from 0.231 to -0.43.

Compared with GGACUUAACGGUAUCCAAATT against PCDHB10, GCAGCUUUAACCAUUAAAATT against LTB4R is higher in median seed-adjusted z-score: -0.09 for the first, 0.498 for the second.

Compared with GCAAGACAACCAUUCUGUATT against ARF4, GGAAACUUCUCACCUAUGATT against MAGED1 is higher in median seed-adjusted z-score: 0.346 for the first, 0.524 for the second.

Going from CCACUGUUGGAAUUAAAGATT against AOAH to GUACAUAGAUUCUAGGCAATT against FOXJ3, the median seed-adjusted z-score falls from -0.123 to -0.155.

With CCAACGAGCGAGCAGCUUATT against BARX1 the median seed-adjusted z-score was 1.63 (active).
For GCACUAAGAGUGACGUGUATT against PSKH1, the median seed-adjusted z-score was -2.03 (active).
With GAAAGAUGCAAAAGACAAATT against SFPQ the median seed-adjusted z-score was -1.15 (active).
With CUACGACUUUUCCAAUAUATT against SLC6A4 the median seed-adjusted z-score was 1.43 (active).
For AGCAAAGUGUUCUACCUGATT against YWHAG, the median seed-adjusted z-score was 1.98 (active).
For GGUUCGUGAAGUUCGUAAATT against UTP3, the median seed-adjusted z-score was -1.08 (active).
For CGACAAUUCUUCUAGACAATT against TTC3, the median seed-adjusted z-score was -1.17 (active).
For CUAUGUACCGCUUCACUGATT against MMP9, the median seed-adjusted z-score was -1.15 (active).
For GACUCUCUACCAUGGAUUUTT against SLC25A42, the median seed-adjusted z-score was -1.02 (active).
With UCACAGUCACAUACAGAGATT against SNRPD3 the median seed-adjusted z-score was -2.69 (active).
In the case of AAAGCAAGCUGUUACAAAATT against ACAT2, the median seed-adjusted z-score is reported as 1.25 (active).
With GCCGUGCUGAAGGCUCUAATT against KCNE3 the median seed-adjusted z-score was -1.33 (active).
In the case of GGCCGUGUACUGUAUCAUUTT against NUP93, the median seed-adjusted z-score is reported as 1.01 (active).
